Laboratory results taken from PubChem BioAssay AID1159580 (chemical genetic matrix, 2015).
Where “and” joins values, the source holds several entries; their conditions need not be identical. Identical values can stand only once. The campaign covered roughly 5,500 compounds. About 2,000 (36%) were called active. Not shown: some 18% with an inconclusive outcome. Cut-off read from the data, not from the text of the source: active = normalized growth mostly below about 0.91 (no sharp cut-off); inconclusive = no clear call, values can overlap the other calls; inactive = mostly above about 0.92. The list shows a part of the results.

Test: chemical genetic growth profiling, strain panel (AID 1159580);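 note: tested at 20 µM; growth read once vehicle control cultures reached saturation at 30 °C; 1 = growth at the plate median or of vehicle wells; lower values mean less growth of the strain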
Settings: S. cerevisiae deletion strains, growth OD

Measured: normalized growth

CCOc1ccc(Cc2nccc3cc(OCC)c(OCC)cc23)cc1OCC
inactive: locus YAL013W, strain DEP1, active compounds read low 0.976 | locus YAL021C, strain ccr4, active compounds read low 0.946 | locus YAL026C, strain drs2, active compounds read low 0.974 | locus YAL030W, strain snc1, active compounds read low 0.99 | locus YBL061C, strain skt5, active compounds read low 0.968 | locus YBR009C, strain hhf1, active compounds read low 0.975 | locus YBR021W, strain FUR4, active compounds read low 0.961 | locus YBR023C, strain chs3, active compounds read low 0.974 | locus YBR171W, strain sec66, active compounds read low 0.965 | locus YBR229C, strain ROT2, active compounds read low 0.969 | locus YBR231C, strain swc5, active compounds read low 0.998 | locus YBR279W, strain paf1, active compounds read low 0.989 | locus YCL011C, strain gbp2, active compounds read low 0.993 | locus YCL016C, strain dcc1, active compounds read low 0.981 | locus YCL029C, strain bik1, active compounds read low 0.952 | locus YCL069W, strain vba3, active compounds read low 0.99 | locus YCR088W, strain abp1, active compounds read low 0.969 | locus YDL005C, strain med2, active compounds read low 0.989 | locus YDL035C, strain GPR1, active compounds read low 0.956 | locus YDL040C, strain nat1, active compounds read low 0.976 | locus YDL074C, strain BRE1, active compounds read low 0.855 | locus YDL101C, strain DUN1, active compounds read low 0.956 | locus YDL134C, strain PPH21, active compounds read low 0.939 | locus YDL185W, strain tfp1, active compounds read low 0.994 | locus YDL192W, strain arf1, active compounds read low 0.958 | locus YDR001C, strain nth1, active compounds read low 0.977 | locus YDR069C, strain doa4, active compounds read low 0.982 | locus YDR101C, strain arx1, active compounds read low 0.967 | locus YDR137W, strain rgp1, active compounds read low 0.89 | locus YDR150W, strain NUM1, active compounds read low 0.994 | locus YDR159W, strain sac3, active compounds read low 0.892 | locus YDR162C, strain NBP2, active compounds read low 0.945 | locus YDR195W, strain ref2 1.05 | locus YDR297W, strain sur2, active compounds read low 0.976 | locus YDR318W, strain mcm21, active compounds read low 0.931 | locus YDR334W, strain swr1, active compounds read low 0.974 | locus YDR335W, strain msn5, active compounds read low 0.985 | locus YDR388W, active compounds read low 0.954 | locus YDR392W, strain spt3, active compounds read low 0.866 | locus YDR502C, strain sam2, active compounds read low 0.96 | locus YEL003W, strain gim4, active compounds read low 0.963 | locus YEL037C, strain rad23, active compounds read low 0.956 | locus YEL061C, strain CIN8 (second series), active compounds read low 0.959 | locus YEL061C, strain CIN8, active compounds read low 0.986 | locus YER015W, strain faa2, active compounds read low 0.965 | locus YER016W, strain bim1, active compounds read low 0.962 | locus YER110C, active compounds read low 0.968 | locus YER111C, strain swi4, active compounds read low 0.972 | locus YER155C, strain BEM2 (second series), active compounds read low 0.913 | locus YER155C, strain BEM2, active compounds read low 0.99 | locus YER167W, strain BCK2, active compounds read low 0.956 | locus YFR010W, strain ubp6, active compounds read low 0.97 | locus YGL078C, strain dbp3, active compounds read low 0.985 | locus YGL086W, strain mad1, active compounds read low 0.962 | locus YGL167C, strain pmr1, active compounds read low 0.969 | locus YGL173C, strain kem1, active compounds read low 0.966 | locus YGL227W, strain vid30, active compounds read low 0.998 | locus YGL240W, strain doc1, active compounds read low 0.962 | locus YGL248W, strain PDE1, active compounds read low 0.944 | locus YGL253W, strain hxk2, active compounds read low 0.986 | locus YGR078C, strain PAC10, active compounds read low 0.899 | locus YGR135W, strain pre9, active compounds read low 0.92 | locus YGR229C, strain SMI1, active compounds read low 0.91 | locus YGR252W, strain gcn5, active compounds read low 0.776 | locus YHR013C, strain ard1, active compounds read low 0.955 | locus YHR027C, strain rpn1, active compounds read low 0.983 | locus YHR030C, strain SLT2, active compounds read low 0.977 and 0.969 | locus YHR079C, strain IRE1 (second series), active compounds read low 0.954 | locus YHR079C, strain IRE1, active compounds read low 0.939 | locus YHR094C, strain hxt1, active compounds read low 0.977 | locus YHR129C, strain ARP1, active compounds read low 0.978 | locus YHR142W, strain chs7, active compounds read low 0.923 | locus YHR200W, strain rpn10, active compounds read low 0.948 | locus YIL066C, strain RNR3, active compounds read low 0.935 | locus YIL073C, strain SPO22, active compounds read low 0.962 | locus YIL125W, strain kgd1, active compounds read low 0.978 | locus YIR030C, strain dcg1, active compounds read low 0.971 | locus YJL092W, strain hpr5, active compounds read low 0.99 | locus YJL095W, strain BCK1 (second series), active compounds read low 0.968 | locus YJL095W, strain BCK1, active compounds read low 0.882 and 0.963 | locus YJL115W, strain asf1, active compounds read low 0.995 | locus YJL129C, strain trk1, active compounds read low 0.896 | locus YJL134W, strain LCB3, active compounds read low 0.985 | locus YJL154C, strain vps35, active compounds read low 0.973 | locus YJL164C, strain tpk1, active compounds read low 0.973 | locus YJL166W, strain qcr8, active compounds read low 0.967 | locus YJL168C, strain set2, active compounds read low 0.973 | locus YJL187C, strain SWE1 (second series), active compounds read low 0.912 | locus YJR043C, strain POL32, active compounds read low 0.943 | locus YJR066W, strain TOR1, active compounds read low 0.9
